A selection: hits, their analogues and other compounds. The true share with any hit is near 8.6%.
Lassa entry – inhibitors of Lassa virus binding or entry into cells. Lassa virus pseudotyped entry inhibition, cell-based qHTS. Potency, µM (series often up to 49.2 µM), for the others: top-dose activity change, negative = inhibition, most hits filed as inhibitors. 18,000 compounds, 4.1% hits
Marburg entry – blocks Marburg virus binding or cell entry | AID 720532 | Potency, µM (titrated, usually from 49.2 µM), for the others: top-dose activity change, negative = inhibition, hits mostly inhibitors | Marburg virus pseudotype entry/binding inhibition, cell-based | 18,000 compounds, 6.5% hits
* hit, by the source's call; ! = not confirmed by another sample; [ ] = remark or other dose. The call rests on the fitted dose curve; tested in HEK293 cells. On the % scale 0 is the no-effect control and ±100 the full control effect; potency means the concentration at half of the fitted maximal effect.

Results for C=CC(=O)N1[C@H](C(=O)OCC)CSCCS1(=O)=O ?
Lassa entry: 4.9%; Marburg entry: -8.0%

How did NCCc1ccccn1 do in these assays?
Lassa entry: -2.6%; Marburg entry: 15.8%

How did CC[C@]1(O)CC[C@H]2[C@@H]3CCC4=CCCC[C@@H]4[C@H]3CC[C@@]21C do in these assays?
Lassa entry: 14.1µM*; Marburg entry: -21.3%

How did CCCNC(=O)OC[C@H]1O[C@H](CCON=C2c3cc(OC)ccc3O[C@H](c3cccc(OC)c3)[C@H]2O)C=C[C@H]1Oc1ccc(OC)cc1 do in these assays?
Lassa entry: -10.4%[8.59 µM]; Marburg entry: inconclusive

Results for COc1ccc(-c2nn3ncccc3c2-c2ccnc(Nc3cccc(C(F)(F)F)c3)n2)cc1 ?
Lassa entry: inconclusive; Marburg entry: 12.5µM*

Results for CCCCCc1cc(O)c2c(c1)OC(C)(C)c1ccc(C)cc1-2 ?
Lassa entry: 31.6µM*; Marburg entry: inconclusive

How did CCCCCCCCCCOCC(O)CN (centres undefined) do in these assays?
Lassa entry: 31.6µM*; Marburg entry: inconclusive

Results for O=C(O)c1cccnc1Nc1cccc(C(F)(F)F)c1 ?
Lassa entry: 20.6%; Marburg entry: 28.0%

How did C[C@@H]1CC[C@H]2C(=O)N(Cc3ccccc3)C[C@H](O)CN2[C@H]1c1ccc(Br)cc1 do in these assays?
Lassa entry: 3.4%[8.59 µM]; Marburg entry: -24.2%[8.59 µM]

How did COc1ccc(COCC[C@@H]2C[C@@H]3C=CCOP(=O)(O2)O3)cc1 do in these assays?
Lassa entry: -28.5%; Marburg entry: 13.1%

Results for COc1ccc(C(OCCN2CCC[C@H](C(=O)O)C2)(c2ccc(OC)cc2)c2ccc(OC)cc2)cc1 ?
Lassa entry: 4.47µM*; Marburg entry: -25.5%

How did CCN(CC)CCO[C@H]1CC[C@@]2(C)C(=CC[C@@H]3[C@H]2CC[C@]2(C)C(=O)CC[C@H]32)C1 do in these assays?
Lassa entry: -22.6%; Marburg entry: 12.6µM*

How did CCC(O)CNC(=O)c1cnn(-c2ncc3c(n2)-c2ccc(OC)cc2CC3)c1C1CC1 (centres undefined) do in these assays?
Lassa entry: 8.3%; Marburg entry: 0.4%

How did C=CCC1=C(C)C(OC(=O)C2C(C=C(C)C)C2(C)C)CC1=O (centres undefined) do in these assays?
Lassa entry: 28.2µM*; Marburg entry: inconclusive

What do the screens show for `CCc1ccc2c(c1)N(CC(C)CN(C)C)c1ccccc1S2` (centres undefined)?
Lassa entry: 17.8µM*; Marburg entry: 14.1µM*

Results for C=CCNP1(=O)O[C@H](C=C)C[C@H](C=C)O1 (some centres undefined) ?
Lassa entry: 1.3%; Marburg entry: -13.6%

How did COc1ccc([C@]23Cc4cc(C#N)ccc4[C@H](O2)C2=C(CC4(CCCCC4)OC2=O)O3)cc1 do in these assays?
Lassa entry: -23.3%[8.59 µM]; Marburg entry: 1.2%[8.59 µM]

Results for C=C(CO[C@@H]1C=C[C@@H](c2ccccc2)O[C@@H]1COC)c1ccccc1 ?
Lassa entry: 8.6%[8.59 µM]; Marburg entry: -4.3%[8.59 µM]

Results for COc1ccc(COC(=O)NN=C2C[C@@H](O)[C@@H](O)[C@@H]3[C@H]4C(=O)N(C5CCCCC5)C(=O)[C@@H]4CC[C@@H]23)cc1 ?
Marburg entry: -28.7%[8.59 µM]

How did CCCCCCCCCCCC[N+](C)(C)Cc1ccccc1 do in these assays?
Lassa entry: 14.1µM*; Marburg entry: 20µM*

How did Fc1ccc([C@H]2CCNCC2COc2ccc3c(c2)OCO3)cc1 (some centres undefined) do in these assays?
Lassa entry: -14.2%; Marburg entry: 10µM*

How did O=C(c1cccs1)N1C[C@H](n2cc(C3CC3)nn2)[C@H](O)C[C@@H]1c1ccccc1 do in these assays?
Lassa entry: 8.8%; Marburg entry: 14.4%

How did COC(=O)N[C@@H](C=Cc1ccco1)[C@]1(C(=O)OC)CCCC1=O do in these assays?
Lassa entry: 4.9%[8.59 µM]; Marburg entry: 3.0%[8.59 µM]

How did COC(=O)C1=C(C)N(CC2CC2)C(=O)NC1CCc1ccccc1 (centres undefined) do in these assays?
Lassa entry: 8.6%[8.59 µM]; Marburg entry: 20.9%[8.59 µM]

How did C[C@H]1COc2cccc(F)c2S(=O)(=O)N1 do in these assays?
Lassa entry: 18.8%; Marburg entry: 22.5%

What do the screens show for `O=C1[C@@H]2[C@H]3[C@H](O)[C@H](O)CC(=NOC[C@@H](O)COCc4ccco4)[C@H]3CC[C@H]2C(=O)N1C[C@@H]1CCCO1`?
Lassa entry: -13.7%[8.59 µM]; Marburg entry: 3.6%[8.59 µM]

Results for COc1cc2c3cc1Oc1cc(ccc1O)C[C@@H]1c4c(cc(OC)c(O)c4Oc4ccc(cc4)C[C@@H]3N(C)CC2)CC[N+]1(C)C ?
Lassa entry: -9.0%; Marburg entry: 1.0%

How did COc1ccccc1C(=O)Nc1cccc(N2CCC(NCc3cnn(-c4ccccc4)n3)CC2)c1 do in these assays?
Lassa entry: inconclusive; Marburg entry: 11.2µM*

How did CSc1ccc(CN2CCOc3ccc(CN4CCCCC4CO)cc3C2)cc1 (centres undefined) do in these assays?
Lassa entry: -5.7%; Marburg entry: inconclusive

What do the screens show for `COc1ccc(NC(=O)c2ccc(-c3ccc(C)c4ccccc34)o2)cc1`?
Lassa entry: 26.1%; Marburg entry: 14.3%

Results for COc1cc(Br)c(C[N+]2(CCOCCC3CCC4CC3C4(C)C)CCOCC2)cc1OC (centres undefined) ?
Lassa entry: 4.47µM*; Marburg entry: inconclusive

Results for CN(C)c1ccc(-c2nc(NC3CCNCC3)c3ccccc3n2)cc1 ?
Lassa entry: -27.8%; Marburg entry: 14.1µM*

How did O=C1C2=C(C(=O)c3ccccc31)[C@H]1O[C@](c3ccsc3)(Cc3c1ccc1ccccc31)O2 do in these assays?
Lassa entry: 3.4%[8.59 µM]; Marburg entry: 14.9%[8.59 µM]

Results for CCc1cc2c(nc1CC)CCN(CCC(C)=NO[C@H](C)c1cn([C@H](CO)Cc3ccccc3)nn1)C2 ?
Lassa entry: 1.6%[8.59 µM]; Marburg entry: inconclusive

What do the screens show for `CCCN1CCC=C(c2ccc(Nc3nc(Nc4ccccc4C(N)=O)c4cc[nH]c4n3)c(C)c2)C1`?
Lassa entry: -1.5%; Marburg entry: inconclusive

How did CC(=O)[C@]12C[C@@H]3CCCN(C(=O)N[C@@H]1c1ccccc1)[C@@H]32 do in these assays?
Lassa entry: -7.3%[8.59 µM]; Marburg entry: 0.3%[8.59 µM]

Results for CC1(C)CN(C2CCCCC2)C(=O)[C@@H]1CC(=O)Nc1ccccc1 ?
Lassa entry: -26.8%; Marburg entry: -14.4%

How did COC(=O)CC=C1c2ccc(F)cc2[C@@H](OC)[C@@H]1C do in these assays?
Marburg entry: -11.0%[8.59 µM]

What do the screens show for `O=C(O)c1ccccc1O`?
Lassa entry: -6.4%; Marburg entry: 4.6%

What do the screens show for `CCCCCCCCCCCCCCCC[N+](C)(C)CC`?
Lassa entry: 15.8µM*; Marburg entry: 10µM*

How did CC(=O)OC[C@H]1O[C@H](C#Cc2ccccc2)C=C[C@H]1O do in these assays?
Lassa entry: 5.1%[8.59 µM]; Marburg entry: -3.2%[8.59 µM]

What do the screens show for `COC(=O)C1(C(=O)OC)C/C=C\C/C=C\c2ccccc2[C@@H]1C[N+](=O)[O-]`?
Lassa entry: 5.3%; Marburg entry: 4.3%

Results for C=CCN1c2ccccc2[C@]23CCC(=O)N(Cc4cc(OC)c(OC)c(OC)c4)C2=NC(C(=O)OC)=C(C(=O)OC)[C@H]13 ?
Lassa entry: -15.4%[8.59 µM]; Marburg entry: -6.7%[8.59 µM]

What do the screens show for `CC(=O)OC[C@H]1O[C@H](CCON=C(C)CCN2CCc3nc(-c4ccccc4)c(-c4ccccc4)cc3C2)C=C[C@H]1OC(C)=O`?
Lassa entry: 12.9%[8.59 µM]; Marburg entry: inconclusive

How did CO[C@H](c1ccccc1Br)[C@H](C)C=CCCO do in these assays?
Lassa entry: -12.5%[8.59 µM]; Marburg entry: inconclusive

High-throughput results from PubChem.
